Compounds with a hit are over-represented: about 4.8% of the library has one in this group of screens.
ssDAF12 agonist: S. stercoralis DAF-12 nuclear receptor activators, primary screen, cell-based, luminescence, HEK293, GRIP1 co-expression, lit1-tk-luc; Nuclear hormone receptor DAF-12 (Strongyloides stercoralis); HEK293 ssDAF-12/GRIP1 lit1-tk-luc reporter; % of 3 µM dafachronic acid response; activation, % at 6.8 µM; 370,000 compounds, 1% hits;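 active means activation above the mean over all tested compounds plus 3 SD, cut at about 0.9% in these data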;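 further: 0% = DMSO-only wells and 100% = 3 µM delta7-dafachronic acid wells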
hgDAF-12 ag: H. glycines DAF-12 receptor agonists, primary screen, cell-based, luminescence, HEK293, GAL4 fusion, UAS-luciferase; HEK293 GAL4-hgDAF12 UAS-luciferase reporter, agonist luminescence; normalized to butyrate control; Nuclear hormone receptor DAF-12 (Heterodera glycines), GAL4 fusion; activation, % at 6.8 µM; 370,000 compounds, 1.8% hits;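 active means activation above a cutoff set at the mean of all screened compounds plus 3 SD, cut at about 10% in these data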;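 further: 0% = DMSO wells and 100% = sodium butyrate wells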
DAX1 inh-1: DAX1 (NR0B1) inhibitors on StAR promoter, primary screen, cell-based, luminescence, SF-1 (NR5A1), full-length DAX-1; HEK293T StAR-luciferase reporter, SF-1/DAX-1 repression relief; inhibition, % at 6.8 µM; 370,000 compounds, 1.1% hits; AID 652010, 2013;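 active means inhibition above the mean over all tested compounds plus 3 SD, cut at about 3.6% in these data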;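 further: 0% = DAX-1 cells with DMSO and 100% = cells lacking DAX-1 with DMSO; higher inhibition means more luminescence from relief of DAX-1 repression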
SMARCA2 act: SMARCA2 (BRM) function activators, primary screen, cell-based, luminescence, high throughput. MG213 cells, MMTV-luciferase reporter, dexamethasone, overnight. activation, % at 9.1 µM. 370,000 compounds, 1% hits; in the data active means activation above about 7.8%;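 further: 0% = vehicle wells and 100% = reference activator wells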
hcDAF-12 act: H. contortus DAF-12 nuclear receptor activators, primary screen, cell-based, luminescence, HEK293, lit1-tk-luc reporter. HEK293 hcDAF-12 lit1-tk-luc reporter; 0% DMSO, 100% Δ7-dafachronic acid. activation, % at 6.8 µM. 370,000 compounds, 1.4% hits;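 active means activation above the mean of all tested compounds plus 3 SD, cut at about 5.5% in these data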;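 further: 100% = response to 3 µM Δ7-dafachronic acid high control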
DAX1 inh-2: DAX1 (NR0B1) inhibitors, primary screen, cell-based, HEK293, Gal4-DAX1, luciferase luminescence. Nuclear receptor subfamily 0 group B member 1 (Homo sapiens), P51843. HEK293 Gal4-DAX1 luciferase reporter. inhibition, % at 6.75 µM. 340,000 compounds, 0.99% hits. AID 504766, 2011;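 active means inhibition above the mean over all tested compounds plus 3 SD, cut at about 4.2% in these data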;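 further: 0% = DAX1-transfected cells with DMSO and 100% = empty-vector control cells with DMSO; inhibition shows as a rise in luminescence from relieved DAX1 repression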
Target sequence (P51843 207-470 limits assumed): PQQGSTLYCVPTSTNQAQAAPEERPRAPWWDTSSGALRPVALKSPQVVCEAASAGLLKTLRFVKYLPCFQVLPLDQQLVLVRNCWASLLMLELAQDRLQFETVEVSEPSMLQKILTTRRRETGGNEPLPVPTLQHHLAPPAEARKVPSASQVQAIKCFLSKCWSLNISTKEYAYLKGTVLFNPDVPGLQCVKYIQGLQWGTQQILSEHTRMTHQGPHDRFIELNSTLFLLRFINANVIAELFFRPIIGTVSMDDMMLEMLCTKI
Active calls of the source: *; / = no result given.

SMILES	ssDAF12 agonist	hgDAF-12 ag	DAX1 inh-1	SMARCA2 act	hcDAF-12 act	DAX1 inh-2
CCOc1ccc(OCC)c(NS(=O)(=O)c2ccc3c(c2)CCN3C(=O)C2CCC2)c1	-1.4	-1.9	-1.2	-2.4	-3.9	-1.6
C[C@@H]1CCCCO[C@H](CN(C)C(=O)Nc2ccc(C(F)(F)F)cc2)[C@@H](C)CN([C@H](C)CO)C(=O)c2cc(NC(=O)Nc3ccc4c(c3)OCO4)ccc2O1	-1.0	1.5	1.0	3.9	-1.7	/
C(=N\Nc1nccc(-c2cccnc2)n1)/c1ccccc1	-1.0	7.4	1.0	2.4	2.1	/
O=C1C2C3c4ccccc4C(c4ccccc43)[C@@H]2C(=O)N1c1nc(-c2ccccc2)cs1 (stereo partly drawn)	-1.0	3.9	-0.5	0.5	-2.0	5.0*
Cc1ccc(Nc2nc(N)nc(COC(=O)C3=COCCO3)n2)cc1	0.7	7.5	3.6*	2.7	1.0	0.6
O=C(c1ccco1)N1CCN(C2CN(Cc3ccc(F)cc3)S(=O)(=O)C2)CC1 (stereo not drawn)	-1.4	-0.8	0.6	-2.7	-1.4	/
CC1=NN(C(N)=S)C(=O)C1N=Nc1ccc([N+](=O)[O-])cc1 (stereo not drawn)	/	/	/	/	/	1.3
O=C(/C=C/c1cccs1)c1ccc(N2CCOCC2)cc1	-0.4	11.3*	0.8	-0.6	2.5	2.7
Cc1ccc(C(=O)N/N=C/c2c[nH]c3ccccc23)o1	0.0	7.1	0.1	-0.7	6.4*	0.0
COc1ccccc1NC(=S)Nc1ccccn1	-1.6	1.1	-0.1	0.9	-0.1	-0.3
CC(=O)c1cccc(NC(=S)NC(=O)c2cccc(C)c2)c1	-1.1	12.6*	1.9	5.5	0.8	0.1
O=C(C1CCCN1S(=O)(=O)c1ccccc1[N+](=O)[O-])N1CCN(c2ccccc2)CC1 (stereo not drawn)	-0.1	-0.8	-0.3	-4.8	-1.1	/
Cn1cccc1C(=O)OCC(=O)NCc1ccc2c(c1)OCO2	-1.6	4.3	-0.6	-0.5	0.7	0.2
Cc1cc(NC(=O)COC(=O)CNC(=O)c2cccs2)c([N+](=O)[O-])cc1C	-0.6	3.6	1.4	-2.0	-0.5	0.0
CN1CCN(C(=S)NCCc2ccccc2)CC1	-0.5	12.9*	-0.1	2.0	1.7	0.8
c1ccc(-c2nc(-c3cccs3)[nH]c2-c2ccccc2)cc1	-1.4	-1.8	-1.3	-0.8	-1.1	0.4
NC(=O)NC(=O)COC(=O)c1ccc(OC(F)F)cc1	-1.7	-1.0	-0.6	-0.6	-1.5	3.9
Cc1cccc2sc(NC(=O)CCn3cccc3)nc12	-0.9	11.8*	0.0	-4.3	0.3	-1.3
CCCCCCC/C=C(\C)[C@@H](O)[C@@H](C)C(=O)N1CCC[C@@H]1C(=O)O	-1.5	-1.0	/	/	1.9	/
O=C(CN1C(=O)c2cccc3cccc1c23)Nc1ccc2c(c1)OCO2	-1.8	3.5	-1.5	0.6	-0.8	4.4*
O=C(CCC(=O)NNc1nc2ccccc2c2nc(-c3ccccc3)nn12)NCCCN1CCOCC1	0.1	4.8	0.0	3.2	5.6*	0.1
CN1CCc2c(sc3c2c(=O)n(-c2ccccc2)c2n[nH]c(=S)n32)C1	-1.9	-1.0	0.3	-3.4	-1.5	4.7*
Cn1c(CNC(=O)CNS(=O)(=O)c2ccccc2)cc(=O)n(C)c1=O	-1.5	0.7	3.8*	-2.2	1.4	0.7
COc1cccc(C2N(c3ccc(Cl)cc3)C(=O)C3CCCN32)c1 (stereo not drawn)	0.0	-0.7	1.1	0.7	1.9	6.4*
Cc1ccccc1C(=O)NCCOc1ccccc1Cl	1.1*	11.5*	2.5	6.7	3.1	5.0*
SMILES	ssDAF12 agonist	hgDAF-12 ag	DAX1 inh-1	SMARCA2 act	hcDAF-12 act	DAX1 inh-2
CN(C)CCCN(C(=O)c1cc(Cl)sc1Cl)c1nc2cc3c(cc2s1)OCO3	0.2	3.4	4.1*	0.9	3.3	1.1
O=c1cc(CCc2ccccc2)oc2cccc(O)c12	-0.1	9.6	0.3	0.5	1.1	2.8
CCN(CC)c1ccc(N=C2C=CC(=O)C=C2NC(C)=O)cc1	0.3	7.6	3.9*	1.5	2.7	/
Cc1[nH]c2c([N+](=O)[O-])cccc2c1C	-1.2	1.3	0.3	-0.3	1.4	4.2*
CN1CCN(/N=C/c2ccc(OCc3ccccc3)cc2)CC1	0.2	8.0	0.3	4.4	3.4	6.0*
O=C1NC[C@H](CCCCN2C[C@H](Cc3ccccc3)N(CC3CCCCC3)C(=O)C2=O)N(CCC2CCCCC2)C1=O	1.4*	1.1	0.1	-1.6	-0.6	/
COC(=O)/C=C1\OCc2ccc(C)cc21	-1.0	2.3	-0.5	-2.1	-0.5	/
CC(NC(=O)Nc1ccc(Cl)cc1)c1ccc2c(c1)OCO2 (stereo not drawn)	-1.6	-6.3	-0.1	-0.8	-4.3	-1.0
Cc1ccccc1NC(=O)Nc1ccc(C(F)(F)F)cc1	-0.5	10.6*	0.7	-3.2	-0.5	1.1
O=c1cc(CN2CCN(c3ccccn3)CC2)nc2sccn12	-1.2	-1.2	-0.4	0.7	5.7*	0.7
COc1ccc2c(c1)CN1CN(Cc3ccc(F)cc3)S(=O)(=O)CC21 (stereo not drawn)	-0.9	-1.1	0.4	3.2	-0.3	/
Clc1ccc(/C=N/Nc2ncnc3nc[nH]c23)cc1	-1.6	3.4	2.0	3.6	-1.2	4.9*
Cc1cccc(S(=O)(=O)NC(=O)C2(C)CCN2C(=O)C/C=C/c2ccccc2)c1 (stereo not drawn)	-0.9	0.8	-0.3	-2.5	-0.2	/
Cc1cccc2sc(NC(=O)Cn3cccc3)nc12	-0.8	1.9	-1.3	0.1	-1.2	-1.2
O=C(COC(=O)COc1ccccc1[N+](=O)[O-])Nc1ccc2c(c1)OCO2	-0.6	-2.2	-0.2	1.7	1.0	-0.8
Cc1cccc(C(=O)Nc2ccc(N3CCN(S(C)(=O)=O)CC3)cc2)c1	0.1	11.3*	1.1	4.9	-0.2	-0.4
O=C(NC(c1ccc(F)cc1)c1ccc2ccccc2n1)C1CCN(Cc2cccc(C(F)(F)F)c2)CC1 (stereo not drawn)	-1.4	-4.8	3.7*	-3.8	-1.0	/
CCN1C(=O)C(=CC=CN(C)c2ccccc2)SC1=S	-0.1	6.5	2.4	-0.2	0.2	4.7*
CCn1c(/C=C/c2cc[n+](C)cc2)nc2ccccc21	-1.2	1.9	-0.2	-1.1	2.3	4.2*
Cc1cccnc1NC(=O)c1ccc2c(c1)OCCO2	0.0	4.9	2.9	0.9	1.9	1.1
Cc1cc(NC(=O)c2ccc(Cl)cc2Cl)no1	-0.3	11.9*	2.8	6.6	5.2	6.7*
